PubChem BioAssay (EPA / NIEHS)
Where “and” joins values, the source holds several entries; their conditions need not be identical. Identical values can stand only once. Records with an inconclusive call do not appear. The source holds several records for some structures; these can differ, active in one and inactive in another. Calls of active or inactive are those of the source. How the source made its calls, unless noted: active means hit-call score of the fitted dose curve at least 0.9, where 1 is the maximum; inactive means score below 0.9.

How the values were obtained:
[1] = read-out: Monokine induced gamma interferon (MIG), CXCL9 (gene 4283); assay: BSK_SAg_MIG: BioMAP Diversity Plus: SAg Assay for Monokine induced gamma interferon (MIG) Biomarker Activity (AID 2283092); conditions: primary human HUVEC with PBMC; actives raise or lower the signal
How it was run: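 HUVEC plus human PBMC co-culture, chemicals dosed and MIG (CXCL9) quantified by ELISA at 24 h. Bidirectional curve fitting against DMSO as negative control and baseline, so both gain and loss of signal count as activity.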

[2] = BSK_SAg_PBMCCytotoxicity: PBMC Cytotoxicity Assessment in the BioMAP Diversity Plus: SAg Assay (AID 2283093); conditions: primary human HUVEC with PBMC;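 further: PBMC viability measured as Alamar Blue reduction fluorescence at 546/580 nm; fitted both ways against DMSO so a hit may be loss or gain of signal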;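 on AC50: PBMC superantigen activated with SEB plus TSST-1 one hour after compound addition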
How it was run: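 Human umbilical vein endothelial cells co-cultured with PBMC; PBMC (75,000/well) pre-treated with compound 1 h, then activated with SEB and TSST-1 (20 ng/mL final each) for 90 h. Alamar Blue added 6 h, fluorescence 546/580 nm; bidirectional fit versus DMSO.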

[3] = read-out: Interleukin-8 (IL8), CXCL8 (gene 3576); assay: BSK_SAg_IL8: BioMAP Diversity Plus: SAg Assay for Interleukin-8 (IL8) Biomarker Activity (AID 2283094); conditions: primary human HUVEC with PBMC; actives raise or lower the signal
How it was run: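 ELISA read-out of IL-8 in a primary human vascular co-culture (umbilical vein endothelium plus PBMC), taken 24 h after compound addition. Values derive from bidirectional fits against DMSO negative controls.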

[4] = BSK_SAg_Proliferation: Cell Proliferation Assessment in the BioMAP Diversity Plus: SAg Assay (AID 2283095); conditions: primary human HUVEC with PBMC;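 further: relative cell number as total protein by SRB absorbance in sub-confluent culture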
How it was run: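 Cells (endothelium plus PBMC, human primary) were dosed with chemical, cultured 96 h, fixed in 10% TCA and stained with 0.1% SRB. Absorbance at 560 nm gave relative protein, fitted bidirectionally relative to DMSO.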

[5] = BSK_SAg_SRB: Viability Assessment in the BioMAP Diversity Plus: SAg Assay (AID 2283096); conditions: primary human HUVEC with PBMC;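 further: cells read one day after compound addition; hits may be either gain or loss of signal compared with DMSO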
How it was run: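 Endothelial/PBMC primary human co-culture; compound 24 h; fix 10% TCA, stain 0.1% SRB, A560; protein content as cytotoxicity proxy; bidirectional curve fit, DMSO = baseline.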

[6] = target: human CYP1A1, CYP1A1 (gene 1543) (UniProt P04798); assay: NVS_ADME_hCYP1A1: NovaScreen (NVS) CYP450-related Enzyme Activity (ADME) Assay for human CYP1A1 (AID 2283100; active means hit-call score of the fitted dose curve at least 0.9, where 1 is the maximum)
How it was run: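 Read-out: fluorescence intensity from enzymatic turnover of substrate by recombinant CYP1A1, loss of signal indicating inhibition. Incubation 1 h post-dose. Primary single-point 10 uM in duplicate; actives rerun singly with top concentration 20 uM.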

[7] = target: human CYP2B6, CYP2B6 (gene 1555) (UniProt P20813); assay: NVS_ADME_hCYP2B6: NovaScreen (NVS) CYP450-related Enzyme Activity (ADME) Assay for human CYP2B6 (AID 2283101; active means hit-call score of the fitted dose curve at least 0.9, where 1 is the maximum)
How it was run: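 Recombinant human CYP2B6 with fluorogenic substrate, read by fluorescence intensity 1 h after dosing. Primary screen in duplicate at 10 uM, actives followed in concentration series; signal loss relative to acetonitrile control.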

[8] = target: human CYP19A1, CYP19A1 (gene 1588) (UniProt P11511); assay: NVS_ADME_hCYP19A1: NovaScreen (NVS) CYP450-related Enzyme Activity (ADME) Assay for human CYP19A1 (AID 2283098; active means hit-call score of the fitted dose curve at least 0.9, where 1 is the maximum;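 on AC50: potency for inhibitors seen as loss of fluorescent enzyme signal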)
How it was run: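 Cell-free enzyme assay with recombinant protein and a specific fluorogenic substrate, read by fluorescence intensity 0.5 h after dosing. Primary screen ran in duplicate at 10 uM; actives were retested in concentration series. Loss of signal versus acetonitrile baseline.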

[9] = target: Cytochrome P450 2C19 (Homo sapiens) (UniProt P33261); assay: NVS_ADME_hCYP2C19: NovaScreen (NVS) CYP450-related Enzyme Activity (ADME) Assay for human CYP2C19 (AID 2283113; active means hit-call score of the fitted dose curve at least 0.9, where 1 is the maximum;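 on AC50: potency for inhibition seen as loss of fluorescent signal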)
How it was run: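 Recombinant insect-cell-expressed enzyme, fluorescent substrate, 1 h after chemical addition, fluorescence intensity. Baseline = acetonitrile vehicle; activity scored as signal loss. Primary HTS single concentration 10 uM, duplicate; actives retested in concentration series.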

[10] = target: human CYP2C9, CYP2C9 (gene 1559) (UniProt P11712); assay: NVS_ADME_hCYP2C9: NovaScreen (NVS) CYP450-related Enzyme Activity (ADME) Assay for human CYP2C9 (AID 2283108; active means hit-call score of the fitted dose curve at least 0.9, where 1 is the maximum)
How it was run: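 Cell-free assay of recombinant human CYP2C9 produced in Sf9 cells, with enzyme activity read by fluorescence intensity 0.75 h after compound addition. Loss of signal versus an acetonitrile negative control indicates inhibition. Primary screen used 10 uM in duplicate; actives were retested in concentration series.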

[11] = target: human CYP2D6, CYP2D6 (gene 1565) (UniProt P10635); assay: NVS_ADME_hCYP2D6: NovaScreen (NVS) CYP450-related Enzyme Activity (ADME) Assay for human CYP2D6 (AID 2283107; active means hit-call score of the fitted dose curve at least 0.9, where 1 is the maximum)
How it was run: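 Fluorescence intensity read 1 h post-dosing; insect-cell-expressed recombinant protein with fluorogenic substrate, no cells. Activity is scored as signal loss relative to acetonitrile baseline, first at a single 10 uM concentration in duplicate, then as concentration series for confirmed actives.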

[12] = target: human CYP2A6, CYP2A6 (gene 1548) (UniProt P11509); assay: NVS_ADME_hCYP2A6: NovaScreen (NVS) CYP450-related Enzyme Activity (ADME) Assay for human CYP2A6 (AID 2283099; active means hit-call score of the fitted dose curve at least 0.9, where 1 is the maximum)
How it was run: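 Insect-cell-expressed human CYP2A6 enzyme activity measured by fluorescence intensity 0.5 hour post-dosing. Compounds screened at 10 uM in duplicate, then hits tested singly in concentration series (max 20 uM); acetonitrile baseline.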

[13] = target: human CYP1A2, CYP1A2 (gene 1544) (UniProt P05177); assay: NVS_ADME_hCYP1A2: NovaScreen (NVS) CYP450-related Enzyme Activity (ADME) Assay for human CYP1A2 (AID 2283102; active means hit-call score of the fitted dose curve at least 0.9, where 1 is the maximum)
How it was run: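 Fluorescence-intensity enzyme activity read-out, taken 0.5 h post-dosing, using insect-cell-derived recombinant CYP1A2 and specific fluorescent substrate. Acetonitrile served as negative control/baseline. Single-concentration duplicate screen at 10 uM, then concentration-response follow-up.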

[14] = test system: rat CYP3A1, gene 25642; assay: NVS_ADME_rCYP3A1: NovaScreen (NVS) CYP450-related Enzyme Activity (ADME) Assay for rat CYP3A1 (AID 2283126; active means hit-call score of the fitted dose curve at least 0.9, where 1 is the maximum)
How it was run: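 Cell-free recombinant CYP assay with fluorescent substrate, read 0.5 h after dosing. Screened at 10 uM in duplicate, hits at up to 20 uM in concentration-response; loss of signal versus acetonitrile baseline.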

[15] = target: rat CYP3A2, Cyp3a2 (gene 266682) (UniProt P05183); assay: NVS_ADME_rCYP3A2: NovaScreen (NVS) CYP450-related Enzyme Activity (ADME) Assay for rat CYP3A2 (AID 2283128; active means hit-call score of the fitted dose curve at least 0.9, where 1 is the maximum)
How it was run: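 Cell-free rat CYP3A2 enzyme assay with fluorescent substrate, read 0.5 h after dosing. Primary duplicate screen at 10 uM; actives run in concentration-response up to 20 uM, relative to acetonitrile baseline.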

Measured: AC50

Sequence of human CYP2D6, CYP2D6 (gene 1565) (P10635 whole entry, looked up): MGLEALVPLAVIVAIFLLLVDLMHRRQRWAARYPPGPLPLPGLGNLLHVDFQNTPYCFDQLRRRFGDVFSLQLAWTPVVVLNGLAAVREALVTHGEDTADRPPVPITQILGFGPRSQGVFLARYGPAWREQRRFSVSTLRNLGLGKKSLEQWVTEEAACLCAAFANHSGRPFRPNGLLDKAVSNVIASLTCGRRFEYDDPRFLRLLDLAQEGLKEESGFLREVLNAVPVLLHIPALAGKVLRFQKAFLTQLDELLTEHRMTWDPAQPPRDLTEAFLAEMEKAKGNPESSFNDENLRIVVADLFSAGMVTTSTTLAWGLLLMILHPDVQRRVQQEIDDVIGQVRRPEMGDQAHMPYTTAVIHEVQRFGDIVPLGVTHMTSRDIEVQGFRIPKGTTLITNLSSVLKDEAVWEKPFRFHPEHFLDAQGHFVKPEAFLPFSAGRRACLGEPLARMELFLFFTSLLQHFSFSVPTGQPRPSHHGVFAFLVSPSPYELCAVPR
Sequence of human CYP2B6, CYP2B6 (gene 1555) (P20813 whole entry, looked up): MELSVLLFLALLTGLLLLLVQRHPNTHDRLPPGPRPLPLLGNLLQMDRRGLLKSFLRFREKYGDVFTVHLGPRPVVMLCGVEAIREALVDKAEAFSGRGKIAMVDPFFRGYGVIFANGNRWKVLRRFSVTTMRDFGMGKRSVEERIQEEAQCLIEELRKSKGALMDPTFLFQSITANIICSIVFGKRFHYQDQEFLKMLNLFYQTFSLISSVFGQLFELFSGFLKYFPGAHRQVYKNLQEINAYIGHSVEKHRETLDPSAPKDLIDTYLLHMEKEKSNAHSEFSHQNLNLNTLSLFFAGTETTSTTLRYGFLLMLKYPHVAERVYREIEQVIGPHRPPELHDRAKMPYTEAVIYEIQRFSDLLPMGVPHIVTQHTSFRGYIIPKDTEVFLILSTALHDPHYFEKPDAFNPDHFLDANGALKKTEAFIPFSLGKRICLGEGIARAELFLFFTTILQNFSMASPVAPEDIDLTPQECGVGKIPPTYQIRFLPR
Sequence of human CYP2A6, CYP2A6 (gene 1548) (P11509 whole entry, looked up): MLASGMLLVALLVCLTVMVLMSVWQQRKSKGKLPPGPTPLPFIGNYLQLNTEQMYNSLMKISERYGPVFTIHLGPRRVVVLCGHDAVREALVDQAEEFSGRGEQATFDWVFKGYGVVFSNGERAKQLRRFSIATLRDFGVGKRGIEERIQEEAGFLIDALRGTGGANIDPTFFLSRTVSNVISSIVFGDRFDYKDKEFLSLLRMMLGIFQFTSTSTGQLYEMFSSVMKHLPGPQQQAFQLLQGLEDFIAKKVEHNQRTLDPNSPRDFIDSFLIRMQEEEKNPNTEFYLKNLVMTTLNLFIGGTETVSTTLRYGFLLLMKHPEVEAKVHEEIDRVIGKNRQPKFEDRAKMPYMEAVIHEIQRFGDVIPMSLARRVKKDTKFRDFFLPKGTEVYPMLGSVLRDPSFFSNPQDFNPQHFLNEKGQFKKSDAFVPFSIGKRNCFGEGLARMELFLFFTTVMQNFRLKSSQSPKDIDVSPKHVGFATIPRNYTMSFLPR
Sequence of human CYP2C9, CYP2C9 (gene 1559) (P11712 whole entry, looked up): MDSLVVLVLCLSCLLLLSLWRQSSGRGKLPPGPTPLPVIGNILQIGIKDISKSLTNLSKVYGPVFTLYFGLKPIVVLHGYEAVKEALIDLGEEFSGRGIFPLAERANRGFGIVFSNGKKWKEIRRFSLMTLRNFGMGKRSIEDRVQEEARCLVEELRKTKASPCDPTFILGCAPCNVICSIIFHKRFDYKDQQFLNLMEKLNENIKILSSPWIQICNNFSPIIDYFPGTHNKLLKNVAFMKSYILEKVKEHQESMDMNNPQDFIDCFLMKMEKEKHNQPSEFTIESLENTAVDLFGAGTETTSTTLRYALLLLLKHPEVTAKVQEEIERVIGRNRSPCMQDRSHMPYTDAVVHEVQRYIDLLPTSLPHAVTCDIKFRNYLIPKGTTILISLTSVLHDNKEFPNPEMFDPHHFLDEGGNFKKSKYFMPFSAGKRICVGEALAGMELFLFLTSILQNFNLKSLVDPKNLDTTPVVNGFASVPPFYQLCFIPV
Sequence of rat CYP3A2, Cyp3a2 (gene 266682) (P05183 whole entry, looked up): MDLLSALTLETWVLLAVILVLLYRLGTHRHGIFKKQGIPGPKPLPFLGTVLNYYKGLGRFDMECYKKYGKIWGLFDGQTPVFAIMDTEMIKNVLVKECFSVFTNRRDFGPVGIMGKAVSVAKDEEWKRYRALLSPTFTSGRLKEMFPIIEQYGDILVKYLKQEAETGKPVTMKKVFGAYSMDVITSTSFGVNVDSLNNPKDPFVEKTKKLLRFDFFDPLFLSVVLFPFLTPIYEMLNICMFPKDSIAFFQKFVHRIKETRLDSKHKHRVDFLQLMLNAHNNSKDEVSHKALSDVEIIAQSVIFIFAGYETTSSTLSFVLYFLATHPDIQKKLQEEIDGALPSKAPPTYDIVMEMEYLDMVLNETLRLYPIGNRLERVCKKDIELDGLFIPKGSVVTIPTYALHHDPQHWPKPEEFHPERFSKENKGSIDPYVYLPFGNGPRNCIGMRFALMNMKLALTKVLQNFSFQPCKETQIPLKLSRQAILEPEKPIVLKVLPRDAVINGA
Sequence of human CYP19A1, CYP19A1 (gene 1588) (P11511 whole entry, looked up): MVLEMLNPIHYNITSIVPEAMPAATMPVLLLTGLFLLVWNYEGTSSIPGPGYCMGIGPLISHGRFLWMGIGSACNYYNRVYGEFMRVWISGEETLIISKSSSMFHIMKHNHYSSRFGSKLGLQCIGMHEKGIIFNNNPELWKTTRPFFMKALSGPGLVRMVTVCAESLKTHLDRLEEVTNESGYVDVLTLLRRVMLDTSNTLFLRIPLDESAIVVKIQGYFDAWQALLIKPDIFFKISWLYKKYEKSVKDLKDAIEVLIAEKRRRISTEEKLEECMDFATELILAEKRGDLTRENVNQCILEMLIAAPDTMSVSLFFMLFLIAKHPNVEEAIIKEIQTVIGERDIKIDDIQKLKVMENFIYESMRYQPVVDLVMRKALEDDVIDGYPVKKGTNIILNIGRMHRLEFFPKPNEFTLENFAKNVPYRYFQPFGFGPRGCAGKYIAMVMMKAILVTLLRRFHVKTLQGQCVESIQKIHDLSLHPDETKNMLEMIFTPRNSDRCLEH
Sequence of human CYP1A1, CYP1A1 (gene 1543) (P04798 whole entry, looked up): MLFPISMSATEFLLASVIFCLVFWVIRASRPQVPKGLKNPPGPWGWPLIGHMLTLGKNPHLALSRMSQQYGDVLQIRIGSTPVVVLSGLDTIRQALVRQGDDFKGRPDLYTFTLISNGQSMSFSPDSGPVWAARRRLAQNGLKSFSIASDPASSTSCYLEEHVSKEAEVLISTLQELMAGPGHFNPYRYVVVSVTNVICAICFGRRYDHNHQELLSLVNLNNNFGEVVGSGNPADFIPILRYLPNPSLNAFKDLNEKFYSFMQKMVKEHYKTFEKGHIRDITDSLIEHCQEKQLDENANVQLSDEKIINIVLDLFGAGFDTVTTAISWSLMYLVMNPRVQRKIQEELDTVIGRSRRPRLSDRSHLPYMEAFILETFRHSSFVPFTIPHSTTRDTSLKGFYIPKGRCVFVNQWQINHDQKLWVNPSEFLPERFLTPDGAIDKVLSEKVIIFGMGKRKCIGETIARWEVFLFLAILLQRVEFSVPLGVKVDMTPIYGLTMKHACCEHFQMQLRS
Sequence of human CYP1A2, CYP1A2 (gene 1544) (P05177 whole entry, looked up): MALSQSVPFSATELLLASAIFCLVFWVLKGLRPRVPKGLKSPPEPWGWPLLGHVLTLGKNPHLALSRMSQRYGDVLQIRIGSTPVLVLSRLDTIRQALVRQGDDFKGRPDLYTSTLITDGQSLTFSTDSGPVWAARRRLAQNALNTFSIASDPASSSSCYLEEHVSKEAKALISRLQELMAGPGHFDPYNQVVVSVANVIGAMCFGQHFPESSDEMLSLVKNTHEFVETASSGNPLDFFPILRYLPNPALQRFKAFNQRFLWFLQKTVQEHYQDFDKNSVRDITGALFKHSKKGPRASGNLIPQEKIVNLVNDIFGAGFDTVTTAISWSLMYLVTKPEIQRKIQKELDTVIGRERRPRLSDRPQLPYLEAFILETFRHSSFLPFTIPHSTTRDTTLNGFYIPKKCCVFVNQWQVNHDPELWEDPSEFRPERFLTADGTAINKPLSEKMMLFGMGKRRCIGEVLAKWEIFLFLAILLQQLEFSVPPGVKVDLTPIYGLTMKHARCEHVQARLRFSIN

NC(=O)c1nc(-c2cccc(-c3cc(F)ccc3OCC(F)(F)C(F)(F)F)c2)n[nH]1
active: [1] 40.3 µM | [2] 35.7 µM | [3] 18.2 µM | [4] 26.2 µM | [5] 32.7 µM

O=c1[nH]sc2ccccc12
active: [1] 28.8 µM | [2] 3.66 µM | [3] 23.2 µM | [4] 0.77 µM | [5] 26.8 µM | [6] 5.11 µM | [7] 0.721 µM

CCCCCCCCOc1ccc(C(=O)c2ccccc2)c(O)c1
inactive: [1] | [2] | [3] | [8]
active: [4] 15 µM | [5] 30.4 µM

CO[C@H]1/C=C/O[C@@]2(C)Oc3c(C)c(O)c4c(O)c(c(/C=N/N5CCN(C)CC5)c(O)c4c3C2=O)NC(=O)/C(C)=C\C=C\[C@H](C)[C@H](O)[C@@H](C)[C@@H](O)[C@@H](C)[C@H](OC(C)=O)[C@@H]1C
active: [2] 9.8 µM | [4] 17.6 µM | [9] 10.7 µM
inactive: [1] | [3] | [5]

CC(O)CC(C)(C)O (stereo not given)
inactive: [1] | [2] | [3] | [4] | [5]

COc1cc(C(=O)NC2CCN(C)CC2)ccc1Nc1ncc2c(n1)N(C1CCCC1)CC(F)(F)C(=O)N2C
active: [1] 14.4 µM | [2] 13.8 µM | [3] 10.2 µM | [4] 5.59 µM | [5] 18.6 µM | [10] 6.56 µM | [9] 7.11 µM

c1ccc(C[n+]2cccc3ccccc32)cc1
active: [11] 7.84 µM | [9] 4.78 µM
inactive: [1] | [2] | [3] | [4] | [5]

CC[C@H](NC(=O)c1cc(F)ccc1NS(=O)(=O)c1cccc2cccnc12)c1ccccc1
active: [3] 8.99 µM | [4] 22.5 µM
inactive: [1] | [2] | [5] | [12]

CC1=CC(=O)/C(=C(/C)O)C(=O)O1
inactive: [1] | [2] | [3] | [4] | [5] | [8]

O=C(O)Cc1cc(I)c(Oc2ccc(O)c(I)c2)c(I)c1
inactive: [1] | [2] | [3] | [5] | [8] | [9]
active: [4] 11.8 µM

CCN(Cc1cccnc1)C(=O)c1cccc(Cl)c1[C@]1(C)C(=O)N(Cc2ccc(OC)cc2OC)c2ccc(Cl)cc21
active: [3] 3.93 µM | [4] 7.09 µM | [5] 5.81 µM | [10] 2.28 µM | [9] 1.01 µM
inactive: [1] | [2] | [6] | [7] | [11]

Clc1ccccc1C(c1ccccc1)(c1ccccc1)n1ccnc1
active: [1] 35.1 µM | [2] 33.1 µM | [3] 11.6 µM | [4] 9.32 µM | [5] 24.4 µM | [6] 2.68 µM | [11] 3.72 µM | [10] 0.585 µM | [9] 1.1 µM
inactive: [12] | [13]

Cc1ccc(C(C)C)cc1
inactive: [1] | [2] | [3] | [4] | [5]

O=c1c(-c2ccc(O)cc2)coc2cc(O)cc(O)c12
inactive: [7]
active: [1] 29.7 µM | [2] 20 µM | [3] 20 µM | [4] 15.6 µM | [5] 20 µM | [14] 8.92 µM and 5.71 µM | [15] 995 nM and 815 nM and 5.56 µM

Oc1ccccc1
inactive: [1] | [2] | [3] | [4] | [5] | [12]

C[C@]12CC[C@@H]3c4ccc(O)cc4CC[C@H]3[C@@H]1CCC2=O
inactive: [1] | [2] | [3] | [4] | [5]

CCCCCCCCCCCO
active: [2] 33.1 µM | [4] 33.6 µM
inactive: [1] | [3] | [5]

O=C1CCC(C2CCCCC2)CC1
inactive: [1] | [2] | [3] | [4] | [5] | [8] | [9]
active: [8] 11.6 µM

CC[C@@H]1C[C@H](N(Cc2cc(C(F)(F)F)cc(C(F)(F)F)c2)C(C)=O)c2cc(C(F)(F)F)ccc2N1C(=O)OC(C)C
inactive: [1] | [2] | [3] | [4] | [5]

CC(C)(C)c1csc(-c2cc3cc(OCc4ccccc4CC(=O)O)ccc3o2)n1
inactive: [2]
active: [1] 38.5 µM | [3] 15.5 µM | [4] 20.1 µM | [5] 20 µM
